The source of these data is PubChem BioAssay (EPA / NIEHS).

The structures appear in SMILES notation. Inconclusive results are not listed. The source made the active and inactive calls. Rule for the calls: active = hit-call score of the fitted dose curve at least 0.9, where 1 is the maximum; inconclusive = response in the unintended direction; inactive = score below 0.9.

A short description of test [1]: ArunA_CellTiter_hNC: Viability Assessment in the ArunA Biomedical's Oris Neural Crest (hNC) Cell Migration Assay (AID 2283752). As to the method: ArunA_CellTiter_hNC is a cell-based, single-readout assay that uses human H9-derived embryonic neural crest stem cells (hNC). Measurements were taken 72 hours after chemical dosing in a 96-well plate.ArunA_CellTiter_hNC is an assay component measured from the ArunA_CellTiter_hNC assay. It is designed to make measurements of viability, a form of viability reporter, as detected with fluorescence intensity signals by HCS Fluorescent Imaging technology. Data from the assay component ArunA_CellTiter_hNC was analyzed at the endpoint, ArunA_CellTiter_hNC, in the positive analysis fitting direction relative to DMSO as the negative control and baseline of activity. […]
To assess the hNP and hNC migration and cell titer endpoints, 60,000 cells per well were plated onto Matrigel in basal growth medium with LIF and bFGF in a 96-well plate format. […] Cell viability in the detection zone was quantitated using a Flexstation3 microplate reader (ex494 nm/em 517 nm). Corresponding cell titer endpoints were assessed for the hNP and hNC cells using the Promega CellTiter Aqueous One Solution Cell Proliferation Assay (Cat no. G3581; CellTiter 96). Finally, to gain insight into the mechanisms by which cells migrate into the detection zone, Ki-67 expression was quantified for 10 additional chemicals in the hNP and hNC systems. […]

Test [2] can be described thus: ArunA_Migration_hNP: ArunA Biomedical's Oris Neuroprogenitor (hNP) Cell Migration Assay (AID 2283754). In a few lines:
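Human H9-derived hNP1 neuroprogenitors on Matrigel with LIF/bFGF, plated around seeding stoppers for 16 h at 37C; stoppers removed at start of 72 h chemical exposure. Calcein-AM staining, fluorescence 494/517 nm in detection zone; loss-of-signal vs DMSO; cytochalasin D control.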

Test [3] can be described thus: ArunA_Migration_hNC: ArunA Biomedical's Oris Neural Crest (hNC) Cell Migration Assay (AID 2283755). In a few lines:
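Human H9-derived neural crest stem cells, 60,000/well on Matrigel, 16 h at 37C, then 72 h chemical exposure after seeding-stopper removal. Migration into detection zone read as calcein-AM fluorescence (ex494/em517), relative to DMSO.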

Test [4] is described as follows: ArunA_NOG_NucleusCount: ArunA Biomedical's Neurite Outgrowth (NOG) Assay for Nucleus Count (AID 2283756). In a few lines: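 Human H9-derived differentiated neurons were exposed for 48 h right after seeding. Hoechst-stained nuclei gated by size and intensity were counted by automated high-content imaging as viable neurons. Loss of signal vs DMSO.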
The test system of test [5] is Thyroperoxidase (TPO), gene 445522. Nature of the test: CCTE_Simmons_GUA_TPO: CCTE's Guaiacol Assay for Thyroperoxidase (TPO) Inhibition, Simmons Lab (AID 2283750). As to the method: CCTE_Simmons_GUA_TPO is a biochemical, single-readout assay that uses microsomes from porcine thyroid gland in a tissue-based cell-free assay. Measurements were taken 0.5 hour after chemical dosing in a 384-well plate.CCTE_Simmons_GUA_TPO is the assay component measured from the CCTE_Simmons_GUA_TPO assay. It is designed to make measurements of enzyme activity, a form of enzyme reporter, as detected with absorbance signals by enzyme activity technology. This is an orthogonal assay to CCTE_Simmons_AUR_TPO run for confirmation.Data from the assay component CCTE_Simmons_GUA_TPO was analyzed at the endpoint, CCTE_Simmons_GUA_TPO, in the positive analysis fitting direction relative to DMSO as the negative control and baseline of activity. […]
The GUA assay has been described previously for both rat and pig thyroid microsomes (Chang and Doerge, 2000; Paul et al., 2013; Tietge et al., 2013). […] Guaiacol (10 ul; 35mM final assay concentration) was then added using a BMG Clariostar plate reader equipped with syringe injectors and incubated with test chemical exposure at 37C for 30s. […] The oxidation of guaiacol was monitored during the linear phase (first 80 seconds of the reaction) at 450nm, and the change in absorbance over this period was recorded for data analysis. […]

Test [6] concerns chicken Androgen Receptor (AR), gene 422165. Nature of the test: ATG_chAR_XSP1: Attagene TRANS-FACTORIAL Multi-Species (XSP1) HepG2 Assay for chicken Androgen Receptor (AR) (AID 2283768). In a few lines: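 HepG2 cells transiently transfected with multiplexed GAL4-UAS reporter units expressing chimeric chicken AR-Gal4; 3 nM 6-alpha-fluorotestosterone for partial AR stimulation; 24 h after dosing, reporter mRNA by RT-PCR and capillary electrophoresis, gain-of-signal versus DMSO.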

Test [7] concerns zebrafish Androgen Receptor (AR), gene 100005148. Nature of the test: ATG_zfAR_XSP1: Attagene TRANS-FACTORIAL Multi-Species (XSP1) HepG2 Assay for zebrafish Androgen Receptor (AR) (AID 2283771). In a few lines: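 HepG2 cells were transiently transfected with a zebrafish AR-GAL4 reporter system and partially stimulated with 3 nM 6-alpha-fluorotestosterone. Reporter mRNA was measured after 24 h dosing by RT-PCR with capillary electrophoresis, and gain-of-signal was fitted relative to DMSO.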

For test [8], the target named is zebrafish Estrogen Receptor (ESR1), esr1 (gene 259252) (UniProt P57717). Nature of the test: ATG_zfER1_XSP1: Attagene TRANS-FACTORIAL Multi-Species (XSP1) HepG2 Assay for zebrafish Estrogen Receptor (ESR1) (AID 2283772). The method in brief:
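Readout: fluorescent reporter mRNA, RT-PCR plus FAM labelling, HpaI digest, capillary electrophoresis; gain-of-signal fit vs DMSO. HepG2, transient multi-reporter TRANS (NR-GAL4 chimera), 24 h chemical exposure, 3 nM 6-alpha-fluorotestosterone co-added.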

The nature of test [9]: ArunA_NOG_NeuriteLength: ArunA Biomedical's Neurite Outgrowth (NOG) Assay for Neurite Length (AID 2283757). In a few lines: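 Differentiated human H9-derived neurons were exposed for 48 h from seeding, then stained with Hoechst and βIII-tubulin. Automated high-content imaging gave total neurite length per valid neuron, counting processes >10 um. Loss of signal was scored versus DMSO.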

Test [10] can be described thus: ArunA_NOG_NeuritesPerNeuron: ArunA Biomedical's Neurite Outgrowth (NOG) Assay for Neurites Per Neuron (AID 2283758). In a few lines:
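Differentiated human H9-derived neurons exposed to chemicals for 48 h from seeding, then stained with Hoechst and βIII-tubulin/DyLight 488. Automated imaging counted neurites (processes >10 um) per valid neuron; loss of signal versus DMSO scored.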

zebrafish Estrogen Receptor (ESR1), esr1 (gene 259252), sequence (P57717 whole entry, looked up, the tested form may be a part): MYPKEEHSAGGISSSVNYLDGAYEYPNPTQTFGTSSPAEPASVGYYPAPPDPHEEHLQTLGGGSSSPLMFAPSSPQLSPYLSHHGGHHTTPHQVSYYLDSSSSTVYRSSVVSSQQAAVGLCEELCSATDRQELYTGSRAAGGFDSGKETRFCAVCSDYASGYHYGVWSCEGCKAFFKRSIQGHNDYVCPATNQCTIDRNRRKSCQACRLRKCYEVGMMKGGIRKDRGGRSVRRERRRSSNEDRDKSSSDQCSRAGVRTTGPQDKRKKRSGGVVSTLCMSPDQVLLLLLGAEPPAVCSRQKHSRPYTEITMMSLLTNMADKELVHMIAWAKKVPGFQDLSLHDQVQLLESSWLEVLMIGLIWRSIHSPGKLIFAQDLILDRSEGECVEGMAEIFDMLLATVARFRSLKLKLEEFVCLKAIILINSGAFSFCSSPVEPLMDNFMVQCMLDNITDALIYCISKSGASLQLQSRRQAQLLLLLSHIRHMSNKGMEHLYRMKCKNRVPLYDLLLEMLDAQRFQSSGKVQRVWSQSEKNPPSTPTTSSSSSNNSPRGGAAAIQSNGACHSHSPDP

`CCCCCCCCCCCCc1ccccc1S(=O)(=O)O`: the compound was classed as inactive in [1], in [2], in [3] and in [4].
What is called AC50 is the midpoint of the concentration-response curve, whichever way the signal moves. Turning to `O=C(O)c1ccccc1C(c1ccc(O)cc1)c1ccc(O)cc1`, the AC50 in test [5] is 118 µM (active).
In the case of `CC[C@H](c1ccc(O)cc1)[C@@H](CC)c1ccc(O)cc1`, the compound was called inactive in test [6] and in test [7]. The AC50 in test [8] is 0.114 nM (active).
On to `O=C(O)Cc1cc(I)c(Oc2cc(I)c(O)c(I)c2)c(I)c1`, for which the result in test [1], in [3], in test [4], in test [9] and in test [10] was inactive.
`CCC(C)(C)C1CCC(O)CC1` (stereo not given): the call in test [7] and in test [8] was inactive.
